Assay results reported in the supplement of paper PMC6555819.

Assays:
Assay in all cases: PBM binding z-score (relative to random genomic background probes); higher = stronger binding; sequences stand for … in GC…GCGATTGACAGCGTAGAATGAAGG
[1] = test system: FXR:RXRa (NR concentration 270 nM, RXRa partner concentration 90 nM)
Summary of the method: (§1)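 Probes were double-stranded and carried 34-nt variable regions with direct-repeat seeds, single-nucleotide variants, half-site ablations and random human genomic background sequences, printed on custom Agilent 4×180K protein-binding microarrays. Arrays were incubated 1 h with ligand-free nuclear receptor dimers in PBS pH 7.4, 2% milk, 0.02% Triton X-100, 1 mM DTT, 0.2 mg/mL BSA and 0.4 mg/ml salmon testes DNA. Antibodies against each partner (one per run) detected binding, and scanned fluorescence was regression-normalized. Binding z-scores use the random background probes as reference.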

[2] = test system: LXRa:RXRa (NR concentration 270 nM, RXRa partner concentration 90 nM)
Summary of the method: as §1

[3] = test system: LXRa homodimer (NR concentration 270 nM)
Summary of the method: as §1

[4] = test system: LXRb:RXRa (NR concentration 270 nM, RXRa partner concentration 90 nM)
Summary of the method: as §1

[5] = test system: LXRb homodimer (NR concentration 270 nM)
Summary of the method: as §1

[6] = test system: PPARa:RXRa (NR concentration 270 nM, RXRa partner concentration 90 nM)
Summary of the method: as §1

[7] = test system: PPARg:RXRa (NR concentration 180 nM, RXRa partner concentration 90 nM)
Summary of the method: as §1

[8] = test system: PPARg:RXRa 270nM:90nM, anti-RXR (NR concentration 270 nM, RXRa partner concentration 90 nM)
Summary of the method: as §1

[9] = test system: PPARg:RXRa 30nM:10nM, anti-RXR (NR concentration 30 nM, RXRa partner concentration 10 nM)
Summary of the method: as §1

[10] = test system: PPARg:RXRa 90nM:30nM, anti-RXR (NR concentration 90 nM, RXRa partner concentration 30 nM)
Summary of the method: as §1

[11] = test system: PPARg:RXRa DBDmut IVT, anti-RXR (DBD mutation: RXRa K156A/R161A, NR concentration 270 nM, RXRa partner concentration 90 nM)
Summary of the method: as §1

[12] = test system: PPARg:RXRa IVT, anti-PPARg (NR concentration 270 nM, RXRa partner concentration 90 nM)
Summary of the method: as §1

[13] = test system: PPARg DBDmut:RXRa IVT, anti-PPARg (DBD mutation: PPARg1 K132A/R137A, NR concentration 270 nM, RXRa partner concentration 90 nM)
Summary of the method: as §1

[14] = test system: PPARg DBDmut IVT, anti-PPARg (DBD mutation: PPARg1 K132A/R137A, NR concentration 270 nM)
Summary of the method: as §1

[15] = test system: PPARg homodimer (NR concentration 180 nM)
Summary of the method: as §1

[16] = test system: PXR:RXRa (NR concentration 270 nM, RXRa partner concentration 90 nM)
Summary of the method: as §1

[17] = test system: PXR homodimer (NR concentration 270 nM)
Summary of the method: as §1

[18] = test system: RARa:RXR (NR concentration 270 nM, RXRa partner concentration 90 nM)
Summary of the method: as §1

[19] = test system: RARa homodimer (NR concentration 270 nM)
Summary of the method: as §1

[20] = test system: RARb:RXRa (NR concentration 270 nM, RXRa partner concentration 90 nM)
Summary of the method: as §1

| Sequence | PBM binding z-score [1] | PBM binding z-score [2] | PBM binding z-score [3] | PBM binding z-score [4] | PBM binding z-score [5] | PBM binding z-score [6] | PBM binding z-score [7] | PBM binding z-score [8] | PBM binding z-score [9] | PBM binding z-score [10] | PBM binding z-score [11] | PBM binding z-score [12] | PBM binding z-score [13] | PBM binding z-score [14] | PBM binding z-score [15] | PBM binding z-score [16] | PBM binding z-score [17] | PBM binding z-score [18] | PBM binding z-score [19] | PBM binding z-score [20] |
| --- | --- | --- | --- | --- | --- | --- | --- | --- | --- | --- | --- | --- | --- | --- | --- | --- | --- | --- | --- | --- |
| AGAATGAGGTTATTAAGATAAGGGAATTGCGGTC | 1.33 | 1.59 | -0.0371 | 1.08 | -0.0386 | 2.64 | 1.47 | 1.65 | 0.732 | 0.962 | 2.05 | 2.31 | 1.03 | 0.188 | 0.58 | 0.886 | 0.278 | 1.24 | 0.541 | 1.23 |
| TCATATAGGTTATACAGGTGAAAGTCGGCATCTA | 1.71 | 2.32 | 0.882 | 1.82 | 0.833 | 2.99 | 2.56 | 3.17 | 3.94 | 3.58 | 4.73 | 4.18 | 1.95 | 0.981 | 1.6 | 1.27 | 1.03 | 1.9 | 1.84 | 1.51 |
| TTACCAAGGTGAGCTGAGGTCGTAGATCCAACTC | 2.54 | 0.614 | -0.687 | 0.401 | -1.29 | 1.78 | 0.268 | 0.85 | -0.191 | 0.588 | 0.925 | 1.67 | -0.714 | -0.674 | -0.332 | 4.2 | -0.58 | 2.1 | -0.84 | 1.85 |
| TCTTGCAGATCAATAGAGGTTAAGAAAGTGCGCT | 0.606 | 3.34 | 0.219 | 2.04 | -0.44 | 1.9 | -0.17 | 1.1 | 1.84 | 1.35 | 0.862 | 0.37 | 0.336 | -0.0409 | -0.12 | 3.03 | 0.036 | 1.91 | -0.478 | 0.805 |
| TCGAGTAGGTTAGTCGGGGCACTCAGCCAACATA | 0.251 | 0.253 | -0.0703 | 0.402 | -1.06 | 0.681 | 0.103 | 0.749 | 0.995 | 0.753 | 2.29 | 2.16 | -0.475 | -0.114 | 0.481 | 0.0586 | -0.241 | 0.247 | -0.581 | 0.524 |
| TCATATAGGTAAACGGGTGAAAGTCCGTAAGTTA | 0.647 | 0.398 | 0.0709 | 0.834 | -0.231 | 2.29 | 2.73 | 3.65 | 3.72 | 3.68 | 4.54 | 4.35 | 1.22 | 1.51 | 0.689 | 0.621 | 0.241 | 0.612 | 0.587 | 0.567 |
| TCTACTTGGTCAAAGGTCACACACTCGAAATGCG | 6.58 | 5.85 | 4.37 | 5.9 | 2.26 | 6.72 | 11.9 | 9.98 | 10.5 | 11 | 3.83 | 6.58 | 2.43 | 3.34 | 4.9 | 6.09 | 1.84 | 7.73 | 4.11 | 5.29 |
| GCCGCTAGGTCAACTGATGGTCAGCTAAAGCTCG | 3.97 | 3.16 | 0.212 | 1.89 | -0.472 | 3.71 | 2.44 | 3.07 | 0.658 | 1.82 | 4.39 | 3.8 | -0.418 | -0.213 | 1.56 | 1.55 | -0.4 | 3.04 | 0.102 | 4.35 |
| AGTCAAAATTCAGGACGAGGTAACGTAAAGCACG | 0.194 | -0.186 | 0.224 | -0.188 | -0.336 | 0.0316 | 0.944 | 0.294 | 0.281 | 0.217 | -0.124 | 0.504 | 0.875 | 0.0968 | 0.59 | -0.0686 | 0.0838 | 0.591 | 0.657 | 0.118 |
| CACACTAGGTCACCGGAAGGTCAAAGTCCGCATG | 6.4 | 6.18 | 6.43 | 5.72 | 2.16 | 6.24 | 8.71 | 7.07 | 4.59 | 6.32 | 7.26 | 8.19 | 3.49 | 0.952 | 7.05 | 6.16 | 2.43 | 7.66 | 2.69 | 5.52 |
| CGTCAAAGTTCAACGAAGGTAACGTAAAGCACGC | 5.82 | 5.6 | 2.79 | 3.6 | 1.02 | 4.68 | 4.43 | 4.94 | 2.06 | 4.07 | 0.66 | 1.92 | 0.175 | 0.224 | 2.37 | 4.52 | 2.37 | 3.37 | 0.936 | 5.18 |
| CCTTACGGGTTACGAGGTTATAGCACGACGAGCG | 1.8 | 2.11 | 0.0451 | 1.8 | -0.317 | 3.36 | 2.89 | 3.03 | 0.671 | 1.8 | 1.39 | 2.73 | -0.246 | 1.02 | 1.32 | 1.95 | 0.0657 | 2.76 | 0.573 | 1.58 |
| CGTCCAGGGTCAGCAGGTCAGTGAAAGCGACGTG | 5.44 | 3.06 | -0.214 | 3.1 | -0.458 | 5.11 | 4.16 | 4.41 | 0.684 | 2.92 | 1.76 | 3.07 | -0.496 | -0.836 | 2.79 | 3.35 | 0.0152 | 4.85 | 0.53 | 4.69 |
| TTACCAAGGTGATGGTCGTTGATCCCTCTGTAGA | 0.274 | 0.0639 | -0.222 | 0.219 | -0.598 | 0.442 | -0.08 | 0.334 | 0.217 | 0.0112 | 1.08 | 1.23 | -0.135 | 0.288 | 0.359 | -0.171 | -0.42 | 0.272 | 0.249 | 0.312 |
| ACTTACGGTTCAACGAGGTTATAGCACGCGTATA | 2.96 | 3.15 | 1.07 | 2.64 | 0.606 | 3.49 | 1.09 | 1.32 | 0.521 | 1.03 | 0.149 | 0.712 | 1.36 | 1.61 | 1.64 | 4.06 | 6.85 | 3.55 | 0.973 | 1.59 |
